Measurements published in PubChem BioAssay (EPA / NIEHS).
Inconclusive results are not listed. Active and inactive are the calls of the source. Rule for the calls: active = hit-call score of the fitted dose curve at least 0.9, where 1 is the maximum; inconclusive = response in the unintended direction; inactive = score below 0.9.

Key:
[1] = target: rat Neonicotinoid receptor (NNR), Chrna7 (gene 25302) (UniProt Q05941); assay: NVS_LGIC_rNNR_BungSens: NovaScreen (NVS) Ligand-Gated Ion Channel Assay for rat Neonicotinoid receptor (NNR) (AID 2283315)
How it was run: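 Radioligand displacement binding on rat cortical membranes, 2.5 h incubation, filtration and scintillation counting. Loss of specific binding fitted relative to DMSO.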

[2] = target: bovine Gamma-Aminobutyric Acid Type A Receptor BDZ, alpha 5 site (GABARa5), GABRA5 (gene 523515) (UniProt Q08E50); assay: NVS_LGIC_bGABARa5: NovaScreen (NVS) Ligand-Gated Ion Channel Assay for bovine Gamma-Aminobutyric Acid Type A Receptor BDZ, alpha 5 site (GABARa5) (AID 2283323)
How it was run: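 Radioligand competitive displacement binding on bovine hippocampal membranes, read 1 hr after dosing by filter-based scintillation counting. Primary screen at 25 uM in duplicate; actives (e.g. ≥30% inhibition) then run in concentration-response up to 50 uM.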

[3] = target: rat Thyrotropin Releasing Hormone Receptor (TRH), Trhr (gene 25570) (UniProt Q01717); assay: NVS_GPCR_rTRH: NovaScreen (NVS) G Protein-Coupled Receptor Assay for rat Thyrotropin Releasing Hormone Receptor (TRH) (AID 2283329);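 note: hit means lower bound tracer signal versus DMSO baseline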
Sequence of rat Thyrotropin Releasing Hormone Receptor (TRH), Trhr (gene 25570) (Q01717 whole entry, looked up): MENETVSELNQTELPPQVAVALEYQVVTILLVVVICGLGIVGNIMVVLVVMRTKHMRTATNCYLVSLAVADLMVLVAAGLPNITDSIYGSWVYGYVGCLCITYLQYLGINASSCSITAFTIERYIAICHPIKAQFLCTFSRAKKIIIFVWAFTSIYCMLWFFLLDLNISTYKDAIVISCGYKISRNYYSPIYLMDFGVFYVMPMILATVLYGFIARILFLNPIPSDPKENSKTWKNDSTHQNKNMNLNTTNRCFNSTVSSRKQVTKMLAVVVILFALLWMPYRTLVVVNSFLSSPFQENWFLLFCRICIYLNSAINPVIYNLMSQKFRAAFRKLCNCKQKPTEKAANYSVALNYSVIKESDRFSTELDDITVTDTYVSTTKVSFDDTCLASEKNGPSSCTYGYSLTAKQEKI
How it was run: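 Cell-free radioligand binding on rat forebrain membranes; bound tracer measured by filter-based scintillation counting 4 hours after dosing. Loss of signal versus DMSO baseline indicates displacement; primary screen at 25 uM in duplicate, actives then run in concentration series.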

[4] = target: rat Peripheral-type Benzodiazepine Receptor (PBR), Tspo (gene 24230) (UniProt P16257); assay: NVS_MP_rPBR: NovaScreen (NVS) Membrane Protein Assay for rat Peripheral-type Benzodiazepine Receptor (PBR) (AID 2283335)
Sequence of rat Peripheral-type Benzodiazepine Receptor (PBR), Tspo (gene 24230) (P16257 whole entry, looked up): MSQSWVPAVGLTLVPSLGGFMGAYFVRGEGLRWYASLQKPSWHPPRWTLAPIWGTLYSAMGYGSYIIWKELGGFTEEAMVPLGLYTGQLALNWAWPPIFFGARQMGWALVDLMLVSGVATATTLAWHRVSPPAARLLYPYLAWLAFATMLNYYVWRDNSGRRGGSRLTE
How it was run: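 Rat kidney membranes; radioligand binding with displacement, filter-based scintillation counting, 1 h incubation. Primary screen in duplicate at 25 uM, actives followed in concentration series; loss of binding vs DMSO.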

[5] = NVS_IC_rCaDHPRCh_L: NovaScreen (NVS) Ion Channel Assay for rat Calcium Channel, Type L, Dihydropyridine Site (CaDHPRCh_L) (AID 2283320)
How it was run: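 Radioligand binding to dihydropyridine site on rat cortical membranes, filter-based scintillation counting, 1 h after dosing. Screened in duplicate at 25 uM; actives rerun in concentration-response up to 50 uM. Loss of signal versus DMSO baseline.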

[6] = target: Sodium channel protein type 1 subunit alpha (Rattus norvegicus) (UniProt P04774); assay: NVS_IC_rNaCh_site2: NovaScreen (NVS) Ion Channel Assay for rat Sodium Channel, Site 2 (NaCh) (AID 2283322);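 note: hit means loss of radioligand binding signal relative to DMSO so AC50 marks displacement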
How it was run: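 Membranes: rat forebrain. Format: competitive radioligand displacement, filter separation, scintillation readout, 1 h exposure. Primary screen in duplicate at 25 uM; actives retested in concentration series.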

[7] = target: Voltage-gated inwardly rectifying potassium channel KCNH2 (Homo sapiens) (UniProt Q12809); assay: NVS_IC_hKhERGCh: NovaScreen (NVS) Ion Channel Assay for human Potassium Channel ERG (KhERGCh) (AID 2283333)
Sequence of Voltage-gated inwardly rectifying potassium channel KCNH2 (Homo sapiens) (Q12809 whole entry, looked up): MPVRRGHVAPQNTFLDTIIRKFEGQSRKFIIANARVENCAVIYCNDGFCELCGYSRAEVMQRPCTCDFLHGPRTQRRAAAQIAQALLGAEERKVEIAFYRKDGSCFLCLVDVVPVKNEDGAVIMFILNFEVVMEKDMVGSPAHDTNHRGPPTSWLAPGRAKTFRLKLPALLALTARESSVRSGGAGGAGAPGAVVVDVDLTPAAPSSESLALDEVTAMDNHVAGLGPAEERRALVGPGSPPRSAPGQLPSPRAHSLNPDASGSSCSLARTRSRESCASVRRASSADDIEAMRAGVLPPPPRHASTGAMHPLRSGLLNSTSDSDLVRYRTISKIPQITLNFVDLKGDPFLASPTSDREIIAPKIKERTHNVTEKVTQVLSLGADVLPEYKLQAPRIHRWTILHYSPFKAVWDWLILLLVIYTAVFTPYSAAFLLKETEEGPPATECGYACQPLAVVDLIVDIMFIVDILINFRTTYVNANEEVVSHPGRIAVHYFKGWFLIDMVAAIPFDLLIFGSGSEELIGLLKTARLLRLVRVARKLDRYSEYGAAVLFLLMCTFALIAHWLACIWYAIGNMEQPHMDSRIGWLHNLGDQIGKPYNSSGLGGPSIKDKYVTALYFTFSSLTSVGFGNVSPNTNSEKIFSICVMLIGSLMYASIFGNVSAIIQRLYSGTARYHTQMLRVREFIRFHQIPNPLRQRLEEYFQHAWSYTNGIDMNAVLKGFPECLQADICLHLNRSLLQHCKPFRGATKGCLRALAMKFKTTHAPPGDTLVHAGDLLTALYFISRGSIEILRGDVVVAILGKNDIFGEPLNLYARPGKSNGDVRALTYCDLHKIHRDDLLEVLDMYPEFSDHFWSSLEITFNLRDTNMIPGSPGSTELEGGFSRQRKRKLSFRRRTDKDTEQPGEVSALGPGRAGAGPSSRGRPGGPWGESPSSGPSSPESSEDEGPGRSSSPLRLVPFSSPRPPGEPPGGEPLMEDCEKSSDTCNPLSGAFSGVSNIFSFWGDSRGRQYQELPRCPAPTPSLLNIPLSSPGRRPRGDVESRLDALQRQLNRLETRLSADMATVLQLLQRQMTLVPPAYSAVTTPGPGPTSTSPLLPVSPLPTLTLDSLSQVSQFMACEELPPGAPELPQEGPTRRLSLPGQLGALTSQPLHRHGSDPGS
How it was run: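 Cell-free radioligand competition binding on hERG protein extracted from CHO cells, read by filter-based scintillation counting 0.75 h after dosing. Primary screen at 25 uM in duplicate, actives followed in concentration series. Signal loss fitted versus DMSO.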

[8] = NVS_IC_rCaBTZCHL: NovaScreen (NVS) Ion Channel Assay for Calcium Channel, Type L, Benzothiazepine Site (CaBTZCHL) (AID 2283337)
How it was run: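 Radioligand displacement at the benzothiazepine site using rat cortical membranes; bound label measured by filtration and scintillation counting 1.5 h after dosing. Single-point 25 uM in duplicate, then concentration series; DMSO baseline.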

[9] = target: rat Somatostatin Receptor (SST), Sstr1 (gene 25033) (UniProt P28646); assay: NVS_GPCR_rSST: NovaScreen (NVS) G Protein-Coupled Receptor Assay for rat Somatostatin Receptor (SST) (AID 2283314)
Sequence of rat Somatostatin Receptor (SST), Sstr1 (gene 25033) (P28646 whole entry, looked up): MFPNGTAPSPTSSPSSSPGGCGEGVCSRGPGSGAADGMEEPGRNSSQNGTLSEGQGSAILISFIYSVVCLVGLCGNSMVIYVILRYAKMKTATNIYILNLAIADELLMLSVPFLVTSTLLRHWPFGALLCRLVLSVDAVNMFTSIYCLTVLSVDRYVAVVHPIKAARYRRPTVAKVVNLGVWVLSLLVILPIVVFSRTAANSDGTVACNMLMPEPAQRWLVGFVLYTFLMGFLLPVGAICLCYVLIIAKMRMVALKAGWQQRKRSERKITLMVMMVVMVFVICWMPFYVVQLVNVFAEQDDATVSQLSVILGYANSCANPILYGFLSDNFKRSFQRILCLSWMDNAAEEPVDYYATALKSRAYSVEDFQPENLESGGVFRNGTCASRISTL
How it was run: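 Rat forebrain membranes; radioligand displacement read by filter-based scintillation counting 1 h after dosing. Primary screen in duplicate at 25 uM. Actives (e.g., 30% inhibition) were rerun as concentration-response to 50 uM max and fitted against DMSO.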

[10] = target: rat Vasopressin 1 Receptor (V1), Avpr1a (gene 25107) (UniProt P30560); assay: NVS_GPCR_rV1: NovaScreen (NVS) G Protein-Coupled Receptor Assay for rat Vasopressin 1 Receptor (V1) (AID 2283316)
Sequence of rat Vasopressin 1 Receptor (V1), Avpr1a (gene 25107) (P30560 whole entry, looked up): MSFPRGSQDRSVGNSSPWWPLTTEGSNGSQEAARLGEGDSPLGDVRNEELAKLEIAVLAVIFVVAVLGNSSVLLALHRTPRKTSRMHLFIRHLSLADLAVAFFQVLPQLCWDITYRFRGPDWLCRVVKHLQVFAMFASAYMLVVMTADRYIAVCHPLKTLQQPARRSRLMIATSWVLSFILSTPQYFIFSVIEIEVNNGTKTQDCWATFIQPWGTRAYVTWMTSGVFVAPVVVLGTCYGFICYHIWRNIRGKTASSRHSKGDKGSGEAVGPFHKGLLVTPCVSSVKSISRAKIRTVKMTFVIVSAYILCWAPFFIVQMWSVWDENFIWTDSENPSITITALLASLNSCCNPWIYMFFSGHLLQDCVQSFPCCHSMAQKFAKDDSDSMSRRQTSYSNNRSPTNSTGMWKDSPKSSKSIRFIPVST
How it was run: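 Radioligand binding on rat liver membranes, 1.5 h incubation, filter-based scintillation counting. Single 25 uM screen in duplicate; chemicals meeting threshold (e.g. 30% inhibition) run in concentration-response up to 50 uM.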

NCBI gene 24521 = assay: NVS_IC_rKATPCh: NovaScreen (NVS) Ion Channel Assay for rat Potassium Channel, ATP-Sensitive (KATPCh) (AID 2283319)
How it was run: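 Rat cortical membranes; radioligand binding at ATP-sensitive K channel site, filter-based scintillation counting 2 h after dosing. Single-point duplicate screen at 25 uM, hits rerun in concentration-response up to 50 uM; loss of signal versus DMSO.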

[11] = target: rat Glutamate, AMPA Site (AMPA), Gria1 (gene 50592) (UniProt P19490); assay: NVS_LGIC_rAMPA: NovaScreen (NVS) Ligand-Gated Ion Channel Assay for rat Glutamate, AMPA Site (AMPA) (AID 2283324)
Sequence of rat Glutamate, AMPA Site (AMPA), Gria1 (gene 50592) (P19490 whole entry, looked up): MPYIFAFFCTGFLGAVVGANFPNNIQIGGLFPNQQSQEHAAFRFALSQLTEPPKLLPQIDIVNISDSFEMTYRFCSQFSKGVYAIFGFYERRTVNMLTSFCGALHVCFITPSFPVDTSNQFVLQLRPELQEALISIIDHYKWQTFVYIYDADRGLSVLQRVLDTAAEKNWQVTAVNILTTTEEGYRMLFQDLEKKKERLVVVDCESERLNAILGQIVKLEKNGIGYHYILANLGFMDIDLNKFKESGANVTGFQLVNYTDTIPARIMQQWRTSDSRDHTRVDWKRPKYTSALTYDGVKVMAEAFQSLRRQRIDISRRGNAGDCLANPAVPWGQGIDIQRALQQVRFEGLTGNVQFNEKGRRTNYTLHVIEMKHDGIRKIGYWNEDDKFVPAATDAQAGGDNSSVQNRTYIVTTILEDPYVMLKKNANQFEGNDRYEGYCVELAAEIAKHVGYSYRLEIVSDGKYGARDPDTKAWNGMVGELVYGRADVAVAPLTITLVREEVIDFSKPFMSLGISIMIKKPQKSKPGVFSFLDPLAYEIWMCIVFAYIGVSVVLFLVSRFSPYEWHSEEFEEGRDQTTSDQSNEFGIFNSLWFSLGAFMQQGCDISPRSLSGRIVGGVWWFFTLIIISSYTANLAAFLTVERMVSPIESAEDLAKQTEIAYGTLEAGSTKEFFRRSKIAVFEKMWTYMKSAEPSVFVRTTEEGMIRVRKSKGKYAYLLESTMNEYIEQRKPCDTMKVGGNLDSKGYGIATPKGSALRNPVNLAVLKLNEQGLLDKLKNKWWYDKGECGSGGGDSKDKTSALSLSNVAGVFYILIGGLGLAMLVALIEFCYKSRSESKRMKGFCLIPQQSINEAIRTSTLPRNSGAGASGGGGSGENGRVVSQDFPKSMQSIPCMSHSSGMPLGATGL
How it was run: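 Rat forebrain membranes; radioligand binding read 1 h after dosing by filtration and scintillation counting. Duplicate single-point screen at 25 uM, then concentration-response to 50 uM for threshold hits (e.g. 30% inhibition); loss of signal vs DMSO.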

[12] = target: rat Gamma-Aminobutyric Acid Type A Receptor, Non-Selective (GABAR-NonSelective), Gabra1 (gene 29705) (UniProt P62813); assay: NVS_LGIC_rGABAR_NonSelective: NovaScreen (NVS) Ligand-Gated Ion Channel Assay for rat Gamma-Aminobutyric Acid Type A Receptor, Non-Selective (GABAR-NonSelective) (AID 2283326)
Sequence of rat Gamma-Aminobutyric Acid Type A Receptor, Non-Selective (GABAR-NonSelective), Gabra1 (gene 29705) (P62813 whole entry, looked up): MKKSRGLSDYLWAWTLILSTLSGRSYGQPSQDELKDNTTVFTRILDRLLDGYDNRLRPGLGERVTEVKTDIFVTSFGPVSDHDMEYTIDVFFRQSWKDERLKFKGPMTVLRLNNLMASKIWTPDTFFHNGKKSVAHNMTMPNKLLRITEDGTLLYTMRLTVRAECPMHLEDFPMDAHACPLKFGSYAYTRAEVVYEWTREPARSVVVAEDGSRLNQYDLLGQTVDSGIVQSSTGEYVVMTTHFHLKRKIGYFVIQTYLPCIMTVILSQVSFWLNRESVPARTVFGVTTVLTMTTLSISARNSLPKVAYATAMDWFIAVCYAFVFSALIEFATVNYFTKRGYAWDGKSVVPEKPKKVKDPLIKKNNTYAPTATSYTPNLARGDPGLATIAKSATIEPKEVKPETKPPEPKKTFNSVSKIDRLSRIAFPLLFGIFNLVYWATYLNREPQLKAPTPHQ
How it was run: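 Radioligand displacement on rat whole-brain extract, 1 h, filter scintillation readout; signal loss fitted versus DMSO. Primary screen in duplicate at 25 uM; hits (e.g. ≥30% inhibition) retested in concentration-response up to 50 uM.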

[13] = target: Small conductance calcium-activated potassium channel protein 1 (Rattus norvegicus) (UniProt P70606); assay: NVS_IC_rKCaCh: NovaScreen (NVS) Ion Channel Assay for rat Potassium Channel, Ca2+ Act., VI (KCaCh) (AID 2283336)
Sequence of Small conductance calcium-activated potassium channel protein 1 (Rattus norvegicus) (P70606 whole entry, looked up): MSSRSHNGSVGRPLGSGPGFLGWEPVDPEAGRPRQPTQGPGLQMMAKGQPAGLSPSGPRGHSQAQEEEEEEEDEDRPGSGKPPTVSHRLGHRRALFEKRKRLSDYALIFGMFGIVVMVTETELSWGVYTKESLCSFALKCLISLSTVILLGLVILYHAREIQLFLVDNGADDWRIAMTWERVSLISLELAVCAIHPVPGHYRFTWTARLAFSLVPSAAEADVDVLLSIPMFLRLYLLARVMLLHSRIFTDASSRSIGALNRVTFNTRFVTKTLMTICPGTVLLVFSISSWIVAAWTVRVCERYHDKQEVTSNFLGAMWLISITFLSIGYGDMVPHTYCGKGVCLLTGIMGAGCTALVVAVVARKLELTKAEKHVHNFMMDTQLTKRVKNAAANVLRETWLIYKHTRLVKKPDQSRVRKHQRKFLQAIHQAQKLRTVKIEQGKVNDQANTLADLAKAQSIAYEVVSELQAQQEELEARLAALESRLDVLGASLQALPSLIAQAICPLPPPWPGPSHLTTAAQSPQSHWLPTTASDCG
How it was run: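 Radioligand binding to rat forebrain membranes, cell-free, read 1 hour after dosing by filter-based scintillation counting. Compounds first run in duplicate at 25 uM, actives then in concentration series; loss of signal vs DMSO indicates displacement.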

[14] = target: human Peripheral-type Benzodiazepine Receptor (PBR), TSPO (gene 706) (UniProt P30536); assay: NVS_MP_hPBR: NovaScreen (NVS) Membrane Protein Assay for human Peripheral-type Benzodiazepine Receptor (PBR) (AID 2283331);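 note: hits reduce radioligand binding relative to DMSO baseline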
Sequence of human Peripheral-type Benzodiazepine Receptor (PBR), TSPO (gene 706) (P30536 whole entry, looked up): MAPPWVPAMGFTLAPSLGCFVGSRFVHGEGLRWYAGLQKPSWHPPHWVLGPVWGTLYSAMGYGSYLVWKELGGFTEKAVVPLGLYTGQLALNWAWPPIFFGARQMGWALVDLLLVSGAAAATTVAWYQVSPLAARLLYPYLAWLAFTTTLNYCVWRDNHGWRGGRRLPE
How it was run: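 Scintillation counts of filter-bound radioligand served as read-out after 1 h chemical dosing of human colonic membrane preparations. Activity was scored as signal loss against DMSO; initial duplicates at 25 uM, confirmatory concentration series afterward.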

For `CCCCc1nc2cccnc2n1Cc1ccc(-c2ccccc2-c2nnn[nH]2)cc1`, the outcome [1] was “inactive”, the outcome [2] was “inactive” and the outcome [3] was “inactive”. For the same compound, the AC50 [4] was 14.6 µM (active).
For `COC(=O)[C@H]1[C@H]2C[C@@H]3c4[nH]c5cc(OC)ccc5c4CCN3C[C@H]2C[C@@H](OC(=O)c2cc(OC)c(OC)c(OC)c2)[C@@H]1OC`, the AC50 [5] was 11.6 µM (active), the AC50 [6] was 5.49 µM (active) and the outcome [7] was “inactive”. For the same compound, the AC50 [8] was 6.93 µM (active).
In the case of `COc1ccc(OC(F)(F)F)cc1CN[C@H]1CCCN[C@H]1c1ccccc1`, the AC50 [9] was 8.11 µM (active), the outcome [10] was “inactive” and the outcome (NCBI gene 24521) was “inactive”. For the same compound, the AC50 [6] was 0.623 µM (active), the outcome [11] was “inactive” and the AC50 [12] was 2 µM (active). The outcome [13] was “inactive” and the AC50 [8] was 1.24 µM (active).
For `CO[C@@H]1COCC[C@@H]1N[C@@H]1CC[C@@](C(=O)N2CCc3ncc(C(F)(F)F)cc3C2)(C(C)C)C1`, the outcome [10] was “inactive” and the AC50 [6] was 9.94 µM (active).
For `Cc1cc(Cc2ccc(N)c(C)c2)ccc1N`, the outcome (NCBI gene 24521) was “inactive”, the outcome [3] was “inactive” and the outcome [14] was “inactive”. The outcome [4] was “inactive”.
